# Data published in the supplement of paper PMC9135407.
# Values joined by “and” are separate entries in the source; they are usually repeats but may differ in a detail not shown here. Identical values can stand only once. Counter-ions that a name gives are not always drawn. The whole screen tested about 5,800 compounds, of which about 620 (11%) showed activity. The sample as a whole holds a higher share of actives than the screen did. A number with no mark means an inactive call.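 Rule for the calls: active = score above a cut-off or among the top three wells of a plate; in these data no inactive exceeds 0.85.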
# Test system: primary human hepatic stellate cells (donor 1)
# Test: scaled lipid accumulation score (0 = DMSO-like, 1 = nortriptyline-like); higher = stronger HSC inactivation (lipid re-accumulation), active = hit call of the paper
# Settings: 48 h
# Procedure: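 Primary lipid accumulation screen in primary human hepatic stellate cell myofibroblasts (donor 1, passage 8) in 384-well plates. 100 nL of library compound was pin-transferred into 30 µL medium in duplicate, and cells were treated for 48 h. The 'Scaled' score combines distance from plate baseline, toxicity and reproducibility penalties, and is normalised to nortriptyline (positive) and DMSO (negative) controls on each plate. A hit is defined as scaled >0.85 or among the top 3 wells per plate.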
# [1] = library stock concentration: 1 mM
# [2] = library stock concentration: 10 mM
# [3] = library stock concentration: 80 uM
# [4] = library stock concentration: 400 uM
# [5] = library stock concentration: 2 mM
# [6] = library stock concentration: 3.33 mM
# [7] = library stock concentration: 6.4 mM
structure (smiles),measurement,setting,value
CC(C)CCCCCCC/C=C/C(=O)O [trans-.DELTA.2-11-methyl-Dodecenoic Acid],scaled lipid accumulation score,[1],≤ 0
CC(C)=CCC/C(C)=C/CC/C(C)=C/CSCC(=O)O [Farnesylthioacetic acid],scaled lipid accumulation score,[1],≤ -0.021
CC(C)=CCC/C(C)=C/CC/C(C)=C/CSCC(=O)O [S-Farnesyl Thioacetic Acid],scaled lipid accumulation score,[1],0.018
CCCCCCCCCC(=O)NC(CN1CCOCC1)C(O)c1ccccc1 (configuration not stated) [PDMP (hydrochloride)],scaled lipid accumulation score,[1],≤ 0
C1CCN2C[C@@H]3C[C@@H](CN4CCCC[C@@H]34)[C@H]2C1 [Sparteine (-)],scaled lipid accumulation score,,≤ 0
C1CCN2C[C@@H]3C[C@@H](CN4CCCC[C@@H]34)[C@H]2C1 [Sparteine sulfate],scaled lipid accumulation score,library stock concentration: 6 mM,≤ -0.001
same,scaled lipid accumulation score,[2],0.072
CCCCC[C@H](O)/C=C/[C@H]1[C@H](O)CC(=O)[C@@H]1C/C=C\CCCC(=O)O [Prostaglandin E2],scaled lipid accumulation score,[1],≤ 0
same,scaled lipid accumulation score,[2],≤ -0.001
CCCCC[C@H](O)/C=C/[C@H]1[C@H](O)CC(=O)[C@@H]1C/C=C\CCCC(=O)O [Dinoprostone],scaled lipid accumulation score,library stock concentration: 5.7 mM,≤ -0.006
CCCCC[C@H](O)/C=C/[C@H]1[C@H](O)CC(=O)[C@@H]1C/C=C\CCCC(=O)O [Prostaglandin  E2],scaled lipid accumulation score,[1],≤ -0.021
"Cc1ccc2c(c1)C(=O)C1(O)CCN(c3ccccc3)C1=N2 (single isomer, unassigned; (-)) [(-)-Blebbistatin]",scaled lipid accumulation score,[3],≤ -0.001
same,scaled lipid accumulation score,[4],≤ -0.001
same,scaled lipid accumulation score,[1],≤ 0
same,scaled lipid accumulation score,[5],≤ -0.001
same,scaled lipid accumulation score,[6],≤ -0.009
same,scaled lipid accumulation score,[2],0.264
CCCCC/C=C\C/C=C\CC/C=C\CCCC(=O)OC [Pinolenic Acid methyl ester],scaled lipid accumulation score,[1],≤ 0
CC(C)(C)c1cnc(CSc2cnc(NC(=O)C3CCNCC3)s2)o1,scaled lipid accumulation score,[3],0.373
same,scaled lipid accumulation score,[4],0.262 and 0.17
same,scaled lipid accumulation score,[5],0.414 and 0.498
same,scaled lipid accumulation score,[6],0.468
same,scaled lipid accumulation score,[2],0.32 and 0.42 and 0.56
CN([C@@H](Cc1ccc(OS(=O)(=O)c2cccc3cnccc23)cc1)C(=O)N1CCN(c2ccccc2)CC1)S(=O)(=O)c1cccc2cnccc12,scaled lipid accumulation score,[3],≤ 0
same,scaled lipid accumulation score,[4],≤ 0
same,scaled lipid accumulation score,[5],≤ 0
same,scaled lipid accumulation score,[2],0.021
COC(=O)C1=CO[C@@H](C)[C@H]2CN3CCc4c([nH]c5ccccc45)[C@@H]3C[C@H]12 [Ajmalicine hydrochloride],scaled lipid accumulation score,,0.17
CCCCc1nn(-c2ccccc2C(F)(F)F)c(=O)n1Cc1ccc(-c2ccccc2S(=O)(=O)NC(=O)c2sccc2C)cc1,scaled lipid accumulation score,[2],≤ -0.001
c1ccc2c(-c3cnn4cc(-c5ccc(N6CCNCC6)cc5)cnc34)ccnc2c1,scaled lipid accumulation score,[3],0.107
same,scaled lipid accumulation score,[4],≤ -0.009
same,scaled lipid accumulation score,[5],0.656
same,scaled lipid accumulation score,[2],0.103
"CCCCCC(=O)CC[C@@H]1[C@@H](C/C=C\CCCC(=O)O)[C@@H](O)C[C@H]1O [13,14-dihydro-15-keto Prostaglandin F2.alpha.]",scaled lipid accumulation score,[1],≤ 0
NC(=O)c1cccc(-c2cc(Nc3ccc(OC(F)(F)F)cc3)ncn2)c1,scaled lipid accumulation score,[3],≤ 0
same,scaled lipid accumulation score,[4],≤ 0
same,scaled lipid accumulation score,[5],0.03
same,scaled lipid accumulation score,[6],≤ 0
same,scaled lipid accumulation score,[2],≤ 0 and 0.198
CCCCCCCCCCCCC(O)C(=O)O (configuration not stated) [2-Hydroxymyristic acid],scaled lipid accumulation score,[1],0.03
CCCCCCCCCCCCC(O)C(=O)O (configuration not stated) [2-Hydroxymyristic Acid],scaled lipid accumulation score,[1],≤ 0
CC1=CC(=O)c2ccccc2C1=O [Menadione] [listing 1 of 2 here],scaled lipid accumulation score,[6],≤ 0
same,scaled lipid accumulation score,[2],0.707 and ≤ 0
same,scaled lipid accumulation score,library stock concentration: 11.6 mM,0.594
"COC1=C(OC)C(=O)c2ccccc2C1=O [2,3-Dimethoxy-1,4-naphthoquinone]",scaled lipid accumulation score,[2],0.634
CC1=CC(=O)c2ccccc2C1=O [Menadione] [listing 2 of 2 here],scaled lipid accumulation score,,0.873 (active)
O=C1NC(=O)/C(=C/c2ccc3nccnc3c2)S1,scaled lipid accumulation score,[3],≤ -0.016
same,scaled lipid accumulation score,[4],≤ -0.016
same,scaled lipid accumulation score,[5],≤ -0.016
same,scaled lipid accumulation score,[2],≤ -0.016
COc1cc(CNC(=O)CCCC/C=C/C(C)C)ccc1O [Capsaicin],scaled lipid accumulation score,,≤ 0
same,scaled lipid accumulation score,[1],≤ 0
same,scaled lipid accumulation score,[2],≤ 0
COc1cc(CNC(=O)CCCC/C=C/C(C)C)ccc1O [E-Capsaicin],scaled lipid accumulation score,library stock concentration: 16.4 mM,0.112
COc1cc(CNC(=O)CCCC/C=C/C(C)C)ccc1O [E-capsaicin],scaled lipid accumulation score,[2],≤ 0
COc1cc(CNC(=O)CCCC/C=C/C(C)C)ccc1O [(E)-Capsaicin],scaled lipid accumulation score,[2],≤ 0
COc1c(C)c2c(c(O)c1C/C=C(\C)CCC(=O)OCCN1CCOCC1)C(=O)OC2 [Mycophenolate Mofetil],scaled lipid accumulation score,[6],≤ 0
same,scaled lipid accumulation score,[2],≤ 0
CC(C)c1cccc(C(C)C)c1N1C(=O)c2ccc(O)cc2C1=O,scaled lipid accumulation score,[2],0.259
CN(C)CC(C)(C)CNc1nn2c(-c3ccccc3)nnc2cc1C1CCC1,scaled lipid accumulation score,[4],≤ -0.005
same,scaled lipid accumulation score,[5],≤ -0.005
same,scaled lipid accumulation score,[2],0.159
Cc1cc2c(cc1Cl)N(C(=O)Nc1ccc(Oc3cccnc3C)nc1)CC2,scaled lipid accumulation score,[2],0.832
Cc1cc2c(cc1Cl)N(C(=O)Nc1ccnc3ccccc13)CC2,scaled lipid accumulation score,[2],1.08 (active)
Cn1ccc2cc3c(cc21)CCN3C(=O)Nc1cccnc1,scaled lipid accumulation score,[2],≤ 0 and ≤ -0.006
CC(=Nc1ccccc1N)c1c(C)cc(=O)n(O)c1O,scaled lipid accumulation score,[2],≤ 0
CCCCCCCCCCCCCCCCOC[C@H](COP(=O)([O-])OCC[N+](C)(C)C)OC(=O)CCC [Butanoyl PAF],scaled lipid accumulation score,[1],≤ 0
CO[C@H]1C[C@@H]2CC[C@@H](C)[C@@](O)(O2)C(=O)C(=O)N2CCCC[C@H]2C(=O)O[C@H]([C@H](C)C[C@@H]2CC[C@H](n3cnnn3)[C@H](OC)C2)CC(=O)[C@H](C)/C=C(\C)[C@@H](O)[C@@H](OC)C(=O)[C@H](C)C[C@H](C)/C=C/C=C/C=C/1C [Zotarolimus(ABT-578)],scaled lipid accumulation score,[6],0.109
same,scaled lipid accumulation score,[2],≤ 0
OC[C@H]1NC[C@@H](O)[C@@H](O)[C@@H]1O [1-Deoxymannojirimycin hydrochloride],scaled lipid accumulation score,[2],≤ -0.006
same,scaled lipid accumulation score,library stock concentration: 25.1 mM,≤ -0.012
"CCCCC(C)(C)[C@H](O)/C=C/[C@H]1C=CC(=O)[C@@H]1C/C=C\CCCC(=O)O [16,16-dimethyl Prostaglandin A2]",scaled lipid accumulation score,[1],≤ 0
C#C[C@]1(O)CC[C@H]2[C@@H]3CCC4=CC(=O)CC[C@@H]4[C@H]3CC[C@@]21CC [Norgestrel-(-)-D],scaled lipid accumulation score,,≤ 0
C#C[C@]1(O)CC[C@H]2[C@@H]3CCC4=CC(=O)CC[C@@H]4[C@H]3CC[C@@]21CC,scaled lipid accumulation score,[2],0.195
C#CC1(O)CC[C@H]2[C@@H]3CCC4=CC(=O)CC[C@@H]4[C@H]3CC[C@@]21CC (some centres not stated) [Norgestrel],scaled lipid accumulation score,[1],0.037
same,scaled lipid accumulation score,[2],0.03
C#C[C@]1(O)CC[C@H]2[C@@H]3CCC4=CC(=O)CC[C@@H]4[C@H]3CC[C@@]21CC [Levonorgestrel],scaled lipid accumulation score,[1],≤ 0
same,scaled lipid accumulation score,[6],≤ 0
same,scaled lipid accumulation score,[7],0.107
same,scaled lipid accumulation score,[2],0.727
C#C[C@]1(O)CCC2C3CCC4=CC(=O)CC[C@@H]4C3CC[C@@]21CC (some centres not stated) [Norgestrel],scaled lipid accumulation score,[7],1.05 (active)
Nc1nc2c(nc(O)n2[C@@H]2O[C@H](CO)[C@@H](O)[C@H]2O)c(=O)[nH]1 [8-hydroxy Guanosine],scaled lipid accumulation score,[1],≤ 0
CCCCC[C@H](O)/C=C/[C@@H]1[C@H]2C/C(=C\CCCC(=O)O)C[C@H]2C[C@H]1O [5-cis Carbaprostacyclin],scaled lipid accumulation score,[1],≤ 0
O=C1OC[C@H](Cc2cccc(O)c2)[C@H]1Cc1cccc(O)c1,scaled lipid accumulation score,[1],≤ 0
O=C(Nc1cccc(Nc2nccc(Nc3cccc(C(F)(F)F)c3)n2)c1)C1CC1 [Aurora Kinase Inhibitor III],scaled lipid accumulation score,[6],0.0325
CCN(CC)CCCCNc1ncc2cc(-c3cc(OC)cc(OC)c3)c(NC(=O)NC(C)(C)C)nc2n1 [listing 1 of 3 here],scaled lipid accumulation score,[5],1.12 (active)
same,scaled lipid accumulation score,[2],1.22 (active)
CCN(CC)CCNC(=O)COc1ccc(OC)cc1 [Mefexamide hydrochloride],scaled lipid accumulation score,,≤ 0
CCN(CC)CCCCNc1ncc2cc(-c3cc(OC)cc(OC)c3)c(NC(=O)NC(C)(C)C)nc2n1 [listing 2 of 3 here],scaled lipid accumulation score,[3],≤ 0
same,scaled lipid accumulation score,[4],≤ 0
CCN(CC)CCNC(=O)COc1ccc(OC)cc1 [Mefexamide],scaled lipid accumulation score,library stock concentration: 6.3 mM,0.018
same,scaled lipid accumulation score,[2],≤ 0
CCN(CC)CCCCNc1ncc2cc(-c3cc(OC)cc(OC)c3)c(NC(=O)NC(C)(C)C)nc2n1 [listing 3 of 3 here],scaled lipid accumulation score,[6],1.34 (active)
same,scaled lipid accumulation score,[2],1.01 (active)
COc1cc(OC)cc(-c2cc3cnc(N)nc3nc2NC(=O)NC(C)(C)C)c1,scaled lipid accumulation score,[2],≤ 0
CCN(CC)CCCCNc1ncc2c(n1)N(C)C(=O)N(c1c(Cl)c(OC)cc(OC)c1Cl)C2,scaled lipid accumulation score,[3],≤ -0.008
same,scaled lipid accumulation score,[4],≤ -0.008
same,scaled lipid accumulation score,[5],≤ -0.001
same,scaled lipid accumulation score,[2],0.416
CCCCCCCCCCCCCC=CC(O)C(CO)NC(=O)CCCCCCCCCCCCCCCCCCCCCCC (configuration not stated) [Lignoceric Ceramide],scaled lipid accumulation score,[1],≤ 0
Nc1nc2ccc(Cl)cc2n2c(-c3ccccc3)nnc12,scaled lipid accumulation score,[2],0.049
CCCCC#Cc1nc(NC)c2ncn([C@@H]3O[C@H](CO)[C@@H](O)[C@H]3O)c2n1,scaled lipid accumulation score,[2],≤ 0 and ≤ -0.006
